# Most compounds without a hit are left out; they make up all but 12% or so of the library.
# BAZ2B block – inhibitors of human BAZ2B bromodomain. Q9UIF8. AlphaScreen BAZ2B-H3K14Ac peptide displacement. Potency, µM (highest dose often 114 µM), without a hit: top-dose activity change, negative = inhibition, most hits filed as inhibitors. actives 4.4% (n = 360,000). AID 504333; note: % is set by controls: 0 for no effect and ±100 for the full control effect; nearly all actives have a fitted effect of over 60% in size
#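 BAZ2B 50 nM plus b-H3(5-23)K14Ac 50 nM, PBS pH 7.4/0.01% Tween-20, 30 min RT; compound added (max 110 uM), 30 min RT; streptavidin donor/Ni-chelate acceptor beads 10 ug/mL final, 20 min dark; AlphaScreen read.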
# JMJD2A Tudor inh – JMJD2A Tudor domain (human) inhibition; O75164; AlphaScreen JMJD2A-Tudor / H3K4me3 peptide binding; Potency, µM (doses to about 114 µM), for inactives: at the top dose activity change, negative = inhibition, most hits filed as inhibitors; actives 4.4% (n = 390,000); note: % is set by controls: 0 for no effect and ±100 for the full control effect; nearly all actives have a fitted effect of over 50% in size
# Sfp inh – inhibitors of Bacillus subtilis Sfp phosphopantetheinyl transferase | actives 3.5% (n = 310,000) | Potency, µM, for the others: largest response in the series, negative = inhibition, actives largely listed as inhibitors | Biochemical Sfp PPTase activity, qHTS | Q9F4F7;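 note: the enzyme is Sfp with the accession as filed and its product quenches rhodamine fluorescence; 0% = enzyme reaction without inhibitor and -100% = no enzyme wells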
#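 Sfp 15 nM + cpd, 15 min RT; start w/ rhodamine-CoA 5 uM, BHQ-2-YbbR 12.5 uM (final); 50 mM Hepes pH 7.6, 10 mM MgCl2, 0.01% NP-40, 0.01% BSA; read 525/598 nm at 0 and 30 min.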
# HP1b chromo inh – HP1-beta chromodomain-methylated histone interaction inhibition. P83916. AlphaScreen HP1-beta / biotin-H3K9me3 peptide binding. Potency, µM (titrated, usually from 114 µM), without a hit: at the top dose activity change, negative = inhibition, actives largely listed as inhibitors. actives 0.56% (n = 390,000). AID 540317; note: nearly all actives have a fitted effect of over 70% in size
#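 AlphaScreen: HP1-beta (50 nM) preformed 30 min with biotin-H3(1-18)K9me3 peptide (50 nM) in PBS pH 7.4, 0.01% Tween-20. Compound added for 30 min at RT, then streptavidin donor/nickel chelate acceptor beads (10 ug/mL) for 30 min.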
# G9a block – blocks human histone lysine methyltransferase G9a | Q96KQ7 | G9a H3K9 monomethylation, AlphaScreen, 2 h | Potency, µM (doses to about 102 µM), inactives show top-dose activity, negative = inhibition, hits mostly inhibitors | actives 8.8% (n = 350,000) | AID 504332; note: % is set by controls: 0 for no effect and ±100 for the full control effect; nearly all actives have a fitted effect of over 75% in size
#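 Step 1: enzyme (final 20 nM) with compound, 15 min RT. Step 2: substrate peptide 500 nM and SAM 20 uM, 2 h RT. Step 3: anti-H3K9me1 antibody and AlphaScreen beads, 10 min, then plate read.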
# PLK1 PBD inh – blocks phosphopeptide binding to human PLK1 polo-box domain; Plk1 PBD binding of FITC phosphopeptide, fluorescence polarization; P53350; Potency, µM, without a hit: max response, negative = inhibition, most hits filed as inhibitors; actives 2.8% (n = 360,000); note: series mostly up to about 57 µM; % is set by controls: 0 for no effect and ±100 for the full control effect; nearly all actives have a fitted effect of over 65% in size
# Target sequence (P53350 whole entry, looked up, the tested form may be a part): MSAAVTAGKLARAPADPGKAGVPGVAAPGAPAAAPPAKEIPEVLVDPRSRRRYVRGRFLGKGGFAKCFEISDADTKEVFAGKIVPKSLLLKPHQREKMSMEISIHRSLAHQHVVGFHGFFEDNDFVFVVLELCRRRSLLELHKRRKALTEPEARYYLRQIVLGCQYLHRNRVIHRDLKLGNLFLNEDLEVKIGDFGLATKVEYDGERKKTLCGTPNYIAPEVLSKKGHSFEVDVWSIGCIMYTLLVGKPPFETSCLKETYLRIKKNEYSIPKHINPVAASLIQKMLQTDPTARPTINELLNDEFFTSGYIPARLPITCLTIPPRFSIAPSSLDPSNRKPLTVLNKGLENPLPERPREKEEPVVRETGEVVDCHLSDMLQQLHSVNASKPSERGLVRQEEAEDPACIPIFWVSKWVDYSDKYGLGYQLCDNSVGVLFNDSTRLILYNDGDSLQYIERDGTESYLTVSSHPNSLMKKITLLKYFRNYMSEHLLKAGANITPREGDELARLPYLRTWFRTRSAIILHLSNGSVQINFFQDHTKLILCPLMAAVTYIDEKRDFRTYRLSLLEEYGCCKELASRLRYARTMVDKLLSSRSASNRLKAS
# * marks the source's active call; other numbers are inactive results; ? = inconclusive; · = no result given; [ ] = remark or other dose. Calls come from the whole dose curve; as a rule, active = well fitted curve in the direction sought with a large enough effect; inconclusive = small, poorly fitted or top-dose-only effect, or another doubt; inactive = no such curve, though single readings can be large; an effect the other way counts as inactive or inconclusive. Potency is the fitted concentration of half-maximal effect.
SMILES,BAZ2B block,JMJD2A Tudor inh,Sfp inh,HP1b chromo inh,G9a block,PLK1 PBD inh
COc1ccccc1Nc1nc(-c2sc(N)nc2C)cs1,?,?,50.1µM*,?,12.6µM*,-19.6%
COc1cc(C(O)c2nc(-c3cc4ccccc4o3)cs2)ccc1F (stereo not given),·,·,·,·,·,0.6%
O=C(CC(=O)Nc1ccc(Cl)cc1)N/N=C\c1cccc(F)c1,-4.4%,-10.6%,13.7%,-9.3%,19.7%,-5.0%
N#Cc1nc(Cc2cccc3ccccc23)oc1NCCN1CCCCC1,79.4µM*,?,0.3%,-9.7%,?,-18.1%
Cc1nn(Cc2ccccc2)c(Cl)c1/C=C1\NC(=S)NC1=O,-24.3%,-20.7%,39.8µM*,12.5%,39.8µM*,-6.3%
CCCC1(c2ccsc2)NC(=O)NC1=O (stereo not given),·,-6.9%,·,29.2%,·,-8.8%
COc1ccc(-n2ccnc(NCc3cccs3)c2=O)cc1OC,-27.4%,-2.6%,·,10.8%,?,·
Cc1nnsc1C(=O)NNS(=O)(=O)c1cc(C(F)(F)F)cc(C(F)(F)F)c1,-24.5%,2.1%,6.3%,38.9%,3.6%,-4.4%
COc1ccc(NC(=O)CSc2nnc(Cc3cccn3C)n2CCc2ccccc2)c(OC)c1,50.1µM*,?,-7.1%,-27.5%,32.4%[0.501 µM],-8.3%
CCOC(=O)c1c(C)[nH]c(C)c1S(=O)(=O)NCc1ccccc1C,?,-27.6%,5.6%,17.7%,·,8.3%
C#CCOCCOCCOCCNc1nc(N2CCN(C(=O)[C@H](C(C)C)n3cc(CCO)nn3)CC2)nc(N2CCN(C(=O)[C@H](Cc3ccc(O)cc3)n3cc(CCO)nn3)CC2)n1,·,-17.6%,·,35.0%,·,-0.7%
Cc1cc(C)c2c(=O)n(CC(=O)Nc3cccc(F)c3)sc2n1,50.1µM*,1.12µM*,3.16µM*,?,0.316µM*,1.89µM*
Clc1cc(Br)ccc1OCCn1ccnc1,22.4µM*,3.16µM*,-17.2%,?,8.91µM*,-5.4%
CCCN1C=CC(=C/C=C(\C#N)C(=O)OCC)C=C1,50.1µM*,·,-1.4%,·,?,·
Cc1nc2ncnn2c(C)c1CCC(=O)N1CCN(c2ccccc2)CC1,-7.5%,-5.1%,·,30.2%,-19.2%[59 µM],·
O=C(/C=C/c1cccc([N+](=O)[O-])c1)c1ccc([N+](=O)[O-])o1,·,-22.5%,·,41.8%,·,5.32µM*
CCOC(=O)c1ccc(NS(=O)C23CC4CC(CC(C4)C2)C3)cc1 (stereo not given),-4.3%,-28.5%,6.9%,51.9%,5.01µM*,-9.6%
O=C1C2C3C=CC(C4CC34)C2C(=O)N1c1ccc2c(c1)OCO2 (stereo not given),·,0.0%,-1.4%,46.3%,50.1µM*,-16.0%
O=C(O)CN1C(=O)/C(=C/c2ccc(SCc3ccccc3)o2)SC1=S,25.1µM*,56.2µM*,14.1µM*,?,17.8µM*,9.8%
Cn1ncc(C(N)=O)c1NC(=S)NC(=O)c1ccc(Br)o1,-27.9%,-11.6%,-86.6%,-8.2%,17.8µM*,?
COc1ccc(C2C(C(C)=O)=C(O)C(=O)N2c2cccnc2)c(OC)c1 (stereo not given),?,25.1µM*,6.3%,16.1%,-2.6%[59 µM],-3.8%
Cc1ccccc1N(C)C1=N[S+](=O)([O-])c2ccccc21,·,-19.9%,·,·,·,·
O=C(Nc1ccc2c(c1)OCCO2)c1c(F)cccc1F,4.5%,-19.6%,7.2%,8.4%,-5.7%[59 µM],-4.2%

# Screening results as filed in PubChem BioAssay.
